Only some compounds are listed: those with a hit (about 7.9% of all), similar ones and a draw of the others.
Lassa entry inh – qHTS for Inhibitors of binding or entry into cells for Lassa Virus | Potency, µM (titrated, usually from 37.9 µM), actives largely listed as inhibitors | Lassa virus pseudotype entry inhibition, cell reporter | 300,000 compounds, 1.2% hits; calls by dose curve; tested in HEK293 cells; further: nearly all actives have a fitted effect of over 50% in size
FMDV antiviral – High Throughput Screening for Foot and Mouth Disease Virus Antivirals | Potency, µM (highest dose often 57.9 µM), hits mostly inhibitors | AID 1159524, 2015 | 410,000 compounds, 1.2% hits | FMDV antiviral cell-based qHTS; calls by dose curve; tested in HEK293T cells; further: read-out not given here; nearly all actives have a fitted effect of over 45% in size
MARV entry inh – qHTS for inhibitors of binding or entry into cells for Marburg Virus. Marburg virus pseudotyped entry inhibition, cell reporter. Potency, µM (highest dose often 37.8 µM), hits mostly inhibitors. 300,000 compounds, 1.8% hits; calls by dose curve; tested in HEK293 cells
HCMV inh – qHTS Assay for inhibitors of the human cytomegalovirus (HCMV). AID 1259415, 2018. activity change, negative = inhibition, % at 57.5 µM. 410,000 compounds, 4.5% hits. HFF cells, HCMV-luciferase reporter, 72 h; active compounds read low; in the data active means activity change below about -60%; inconclusive means no clear call, values can overlap the other calls; inactive means above about -39%
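Luciferase read-out from HCMV-luciferase-infected HFFs (MOI 1 PFU/cell) 72 h post infection at 37C; compounds added after 16 h cell attachment; activity normalized between buffer-only basal and Salinomycin (10uM) inhibitor controls.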
HCV inhibitor – qHTS Assay for Inhibitors of Hepatitis C Virus (HCV); Huh7.5.1 HCVcc-Cre infection, luciferase reporter, 44 h; AID 651820, 2012; Potency, µM (top dose mostly 41.8 µM), usual class: inhibitors; 340,000 compounds, 3.4% hits; active means well fitted inhibition curve with a large enough effect; inconclusive means small, poorly fitted or top-dose-only effect, or another doubt; inactive means no such curve, though single readings can be large or run the other way
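Cells (1,000/well) were plated 4 h before compound, then infected with HCVcc-Cre virus (~0.5 moi). After 44 h further culture, infection was read as luciferase luminescence following a 15 min substrate incubation at room temperature.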
Each line names hits and unclear results; the compound was inactive in the other large screens; ! = a repeat was not active.

CC(=O)Nc1ccc(S(=O)(=O)Nc2ccc(Cl)cn2)cc1	MARV entry inh inconclusive
Cc1c(C(=O)N2CCCCC2)oc2ccc(S(=O)(=O)N3CC(C)CC(C)C3)cc12 (configuration not stated)	Lassa entry inh inconclusive, FMDV antiviral inconclusive, MARV entry inh 11.2µM, HCV inhibitor inconclusive (no result: HCMV inh)
CCC(C)N1CCN(S(=O)(=O)Cc2ccccc2)CC1 (configuration not stated)	none
CC1c2ccccc2N(S(=O)(=O)c2ccccc2)C1C (configuration not stated)	Lassa entry inh inconclusive, MARV entry inh 3.5µM, HCV inhibitor inconclusive
CCN(CC)CCNc1nc(-c2ccc(OC)cc2)c(-c2ccc(OC)cc2)s1	HCV inhibitor inconclusive (no result: Lassa entry inh, MARV entry inh)
O=C(Nc1ccc(F)c(F)c1)c1ccc(F)c(S(=O)(=O)N2CCC3(CC2)OCCO3)c1	Lassa entry inh inconclusive, FMDV antiviral inconclusive, MARV entry inh inconclusive, HCMV inh -82!, HCV inhibitor 13µM
Fc1ccc(-n2nnnc2-c2ccccc2Cl)cc1	MARV entry inh inconclusive, HCMV inh -66.7
CCOC(=O)CNS(=O)(=O)c1cc(-c2nnc(Nc3cccc(O)c3)c3ccccc23)ccc1C	none (no result: MARV entry inh, HCV inhibitor)
Cc1ccc(CNC(=O)c2nc(S(=O)(=O)Cc3ccc(C)cc3)ncc2Cl)cc1	Lassa entry inh inconclusive, MARV entry inh inconclusive (no result: HCV inhibitor)
CCOc1ccc(CN(C)C(C)C(=O)NCCc2ccc(F)cc2)cc1 (configuration not stated)	HCV inhibitor inconclusive
O=c1[nH]c(=O)n([C@H]2C[C@H](O)[C@@H](CO)O2)cc1/C=C/Br	none (no result: Lassa entry inh, FMDV antiviral, HCMV inh, HCV inhibitor)
CC(C)Cc1nc(N2CCN(C(=O)c3ccco3)CC2)c(C#N)c2c1CCCC2	FMDV antiviral inconclusive, HCV inhibitor 10µM (no result: Lassa entry inh, MARV entry inh)
Nc1ccn(C2OC(CO)C(O)C2O)c(=O)n1 (configuration not stated)	none (no result: Lassa entry inh, MARV entry inh, HCMV inh, HCV inhibitor)
CCN1CCC(O)(/C=C/c2ccc(C(C)C)cc2)C(C(=O)/C=C/c2ccc(C(C)C)cc2)C1 (configuration not stated)	Lassa entry inh 14µM, FMDV antiviral 32µM, MARV entry inh inconclusive, HCMV inh -61, HCV inhibitor 7.9µM
O=C(Nc1ccc(Cl)cc1)Nc1nnc(CSc2ccc(Cl)cc2)s1	FMDV antiviral inconclusive, MARV entry inh inconclusive, HCMV inh -85.5, HCV inhibitor inconclusive
Cc1noc(NS(=O)(=O)c2ccc(NC(=O)c3ccc(Br)cc3)cc2)c1C	none (no result: MARV entry inh, HCV inhibitor)
Cc1ccc(N2C(=O)/C(=C\c3ccc(C(C)C)cc3)N=C2SC2CCOC2=O)cc1 (configuration not stated)	Lassa entry inh 5.01µM, MARV entry inh 6.31µM, HCV inhibitor inconclusive
COc1ccc(NS(=O)(=O)c2ccc(C)c(C(=O)N(C)Cc3ccc(C)cc3)c2)cc1	Lassa entry inh 11.2µM, MARV entry inh inconclusive, HCMV inh inconclusive
CC(C)COc1ccc(-c2nnc(-c3ccncc3)o2)cc1	Lassa entry inh inconclusive, HCV inhibitor inconclusive
CCN(c1ccccc1)S(=O)(=O)c1ccc(Oc2ccc(C(C)=O)cc2OC)nc1	HCV inhibitor 13µM (no result: Lassa entry inh, MARV entry inh)
Cc1cccc(N2CCN(S(=O)(=O)c3ccc(-c4ccc(=O)[nH]n4)o3)CC2)c1C	HCMV inh -63 (no result: Lassa entry inh, MARV entry inh)
N#Cc1ccc(CN2CC3(CCN(C(=O)c4ccncc4)CC3)C2)cc1	none (no result: Lassa entry inh, MARV entry inh, HCMV inh, HCV inhibitor)
Cc1ccc(CNCc2c(C(=O)O)n(Cc3ccc(C)cc3)c3cc(C)ccc23)cc1	Lassa entry inh inconclusive, HCMV inh -107.0 (no result: MARV entry inh, HCV inhibitor)
CN(c1cccc(Cl)c1)S(=O)(=O)c1cccc(C(=O)Nc2ccc3c(c2)CCC3)c1	Lassa entry inh inconclusive, MARV entry inh 2.2µM, HCMV inh -87, HCV inhibitor 6.3µM
CCCN1C(=O)COCc2cc(-c3ccc(N(C)C)cc3)ccc21	none (no result: Lassa entry inh, FMDV antiviral, MARV entry inh, HCV inhibitor)
COCCNC(=O)C(c1ccccc1F)N(C(=O)C(=O)NC1CCCC1)C1CCCCC1 (configuration not stated)	Lassa entry inh inconclusive, HCMV inh -80, HCV inhibitor inconclusive
CCCc1nc2ccc(C)cn2c1Cc1ccccc1C(F)(F)F	HCMV inh -69 (no result: Lassa entry inh, MARV entry inh, HCV inhibitor)
Cc1c(Cl)cccc1NC(=O)c1ccc2nc(C(C)C)oc2c1	FMDV antiviral inconclusive (no result: MARV entry inh, HCV inhibitor)
CCN(CC)CCNc1nc(-n2nc(C)cc2C)nc2sc3c(c12)CC(C)(C)OC3	Lassa entry inh 7.9µM, MARV entry inh inconclusive, HCMV inh -64, HCV inhibitor 11µM
COCCCN1C(=O)C(CC(=O)NCC2CCCCC2)CC(C(=O)N(C(C)C)C(C)C)=C1C (configuration not stated)	none (no result: Lassa entry inh, MARV entry inh, HCV inhibitor)
CCN1CCc2nc(NC(=O)Cc3ccc4c(c3)OCCO4)sc2C1	MARV entry inh inconclusive, HCV inhibitor inconclusive
Cc1cccc(N2CCc3c2nc2ccc(Br)cc2c3N)c1	MARV entry inh inconclusive, HCMV inh inconclusive, HCV inhibitor 10µM (no result: FMDV antiviral)
COc1ccccc1CNc1ccc(N2CCCCC2)cc1	Lassa entry inh inconclusive, MARV entry inh 5.2µM (no result: FMDV antiviral, HCMV inh)
COc1ccc(CCN(C)Cc2nc(-c3cnccn3)no2)cc1OC	FMDV antiviral 5.6µM (no result: Lassa entry inh, MARV entry inh)
COC(=O)CCN1CCN(S(=O)(=O)c2ccc3c(c2)OCCO3)CC1	none (no result: Lassa entry inh, MARV entry inh)
Cc1csc(SCC(=O)N2CCOc3ccc(C(O)C4CCCCC4)cc3C2)n1 (configuration not stated)	none (no result: Lassa entry inh, MARV entry inh, HCMV inh, HCV inhibitor)
Cc1ccc2nc(SCC(=O)NCc3ccc(F)cc3)[nH]c2c1	HCMV inh -65 (no result: Lassa entry inh, MARV entry inh)
CC(C)N1CCN(c2ccc(OCC3COC(Cn4cncn4)(c4ccc(Cl)cc4Cl)O3)cc2)CC1 (configuration not stated)	MARV entry inh inconclusive, HCV inhibitor inconclusive
CCCN1CCN(CCCNC(=O)CN2C(=O)c3cccnc3Oc3ccc(C)cc32)CC1	none
COc1cc(C(=O)NCC(=O)OCc2ccc(F)cc2)cc(OC)c1OC	none (no result: Lassa entry inh, MARV entry inh)
CCOc1ccc(C(=O)Nc2ccc(C(=O)N3CCOCC3)cc2)c(OCC)c1	HCV inhibitor 14µM
Cc1cccc(NC(=S)/N=C(\N)Nc2nc(C)c3cc(C)ccc3n2)c1	MARV entry inh inconclusive, HCV inhibitor inconclusive
Cc1ccc(S(=O)(=O)Nc2cccc3ncccc23)s1	Lassa entry inh 8.9µM, FMDV antiviral 28µM, MARV entry inh 10µM, HCV inhibitor inconclusive (no result: HCMV inh)
CN(C(=O)c1cccc(NC(=O)C2CCN(C(=O)OC(C)(C)C)CC2)c1)C1CCCCC1	FMDV antiviral inconclusive, HCV inhibitor 10µM (no result: Lassa entry inh, MARV entry inh)
COc1ccc(-n2nnnc2SCC(=O)N2CCOCC2)cc1	none (no result: Lassa entry inh, MARV entry inh)
Cc1ncc2c(c1CNC(=O)c1ccc3c(c1)OCO3)CCN(C(=O)/C=C/c1ccccc1Cl)C2	none (no result: Lassa entry inh, MARV entry inh, HCMV inh, HCV inhibitor)
CCCCNS(=O)(=O)c1ccc(S(=O)(=O)NCc2ccncc2)cc1	HCMV inh -72, HCV inhibitor 10µM (no result: FMDV antiviral)
CCN1CCN(C(c2ccccn2)c2c(NC(=O)c3ccccc3)sc(C)c2C)CC1 (configuration not stated)	Lassa entry inh inconclusive, FMDV antiviral inconclusive, MARV entry inh 10µM, HCV inhibitor inconclusive
COCCCNCCCCOc1ccc(Br)cc1Cl	Lassa entry inh inconclusive, MARV entry inh inconclusive, HCMV inh inconclusive, HCV inhibitor 10µM
